Measured values reported in PubChem BioAssay AID720690 (Broad Institute, 2013).
Measured potencies and affinities stand elsewhere. Values without a mark were called inactive.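 The calls were made as follows: active = every repeat run showing a signal drop whose fitted half-maximal concentration is at most twice the top tested concentration; inconclusive = repeat runs disagree, or flat partial drop, or poor fit; inactive = the rest.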

test: HEK293T cytotoxicity, dose response, cytotoxicity control for miR-122 modulator project, cell-based, activator set, cherry-pick (AID 720690); conditions: HEK293T viability, CellTiter-Glo luminescence, 48 h; series mostly up to 26 µM; activity change, negative = cytotoxicity: at the top concentration;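 also: 0% = neutral control wells and -100% = MG132 cytotoxic control wells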

Compound	activity change, negative = cytotoxicity
COc1cccc(CNC(=O)C[C@@H]2CC[C@@H]3[C@H](COc4ccc(NC(C)=O)cc4C(=O)N3C)O2)c1	0.833%
COCC(=O)N(C[C@@H]1[C@@H](c2ccccc2)[C@H](CO)N1C(=O)NC(C)C)C(C)C	2.09%
Nc1nc(Cl)nc2c1ncn2[C@H]1C[C@H](O)[C@@H](CO)O1	-34.9%
CNC(=O)C[C@@H]1CC[C@@H]2[C@H](COc3ccc(NC(=O)Nc4cccc(C)c4)cc3C(=O)N2C)O1	7.34%
C[C@H](NC(=O)C[C@@H]1CC[C@H]2[C@H](COc3ccc(NS(=O)(=O)c4ccc(Cl)cc4)cc3C(=O)N2C)O1)c1ccccc1	-12.7%
C[C@@H]1CN([C@H](C)CO)C(=O)c2cc(NC(=O)Nc3ccc(C(F)(F)F)cc3)ccc2O[C@@H]1CN(C)CC1CCCCC1	5.66%
CN1C(=O)c2cc(NC(=O)Cc3ccccc3)ccc2OC[C@H]2O[C@@H](CC(=O)NC3CCC3)CC[C@@H]21	1.07%
CCCNC(=O)N1C[C@@H]2[C@H](c3ccccc31)[C@H](CO)N2C(=O)C1CCOCC1	-4.34%
COc1cc(C(=O)Nc2ccc(S(=O)(=O)N3CCCCC3C)cc2)cc(OC)c1OC (stereo not drawn)	41.5%
CN(C(=O)c1ccccc1Cl)C1CCCCC1	-4.24%
CN1C(=O)c2cc(NC(=O)c3cccc(F)c3)ccc2OC[C@H]2O[C@@H](CC(=O)O)CC[C@H]21	8.84%
Cc1ccc(-c2nnn(CC(=O)N(CC(=O)NCC3CCCO3)c3ccccc3)n2)o1 (stereo not drawn)	16.4%
CC(=O)N(C)C[C@H]1Oc2cc(/C=C/c3ccccc3)ccc2S(=O)(=O)N([C@@H](C)CO)C[C@H]1C	-1.21%
